A short description of experiment [1]: HepG2 liver cancer cell viability effects, profiling panel, resazurin fluorescence, 24 h, PK04 Diversity Set (AID 1172). Also: test concentration not given here. Conditions: higher = more signal.
The nature of experiment [2]: basal S. cerevisiae growth modulation, no modifier, primary screen, OD600, strain BY4716, 24 h, basal condition (AID 1173). To be noted: OD600, 24 h, higher = more signal, called active from +8 up or from −8 down.
A short description of experiment [3]: MM1S myeloma cell viability, profiling panel, resazurin fluorescence, basal, 24 h, PK04 Diversity Set (AID 1174).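 Also: MM1S multiple myeloma cell line; test concentration not given here.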 Conditions: higher = more signal, called active from +8 up or from −8 down. On the technique in general: Resazurin is reduced to fluorescent resorufin, in cell work by metabolically active cells.
Experiment [4] addresses Dihydroorotate dehydrogenase (quinone), mitochondrial (Plasmodium falciparum (isolate 3D7)) (UniProt Q08210). In words: PfDHODH enzyme inhibitors, primary screen, biochemical, C-terminal His tag, absorbance 600 nm (AID 1175).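 Also: recombinant parasite enzyme with a five histidine tag at its C terminus; test concentration not given here.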 To be noted: DCIP absorbance 600 nm, higher = more signal, called active from +8 up or from −8 down.
Experiment [5] in a line: P. aeruginosa biofilm formation inhibitors, primary screen, strain PAO1, LB-PBS medium, absorbance 600 nm (AID 1176). Also: test concentration not given here. Conditions: P. aeruginosa PAO1 growth/biofilm, A600, 12 h; higher = more signal.
Experiment [6] can be described thus: S. cerevisiae RM11-1a growth modifiers, primary screen, strain RM11-1a, OD600, basal, 24 h (AID 1177).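 Also: cultures grown under basal conditions with no added stressor; test concentration not given here.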 Conditions: OD600, 24 h, higher = more signal, called active from +8 up or from −8 down.
Experiment [7] is described as follows: E. coli acrAB mutant growth effects, primary screen, E. coli filamentation inducers, strain DRC39, OD650, 24 h (AID 1178).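 Also: growth measured as culture turbidity by optical density at 650 nm; test concentration not given here.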 To be noted: higher = more signal, called active from +8 up or from −8 down.
A short description of experiment [8]: E. coli acrAB mutant growth effects, primary screen, E. coli filamentation inducers, strain DRC39, OD650, 48 h (AID 1179).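 Also: screen aims at cell division blockers that make cells filament.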 To be noted: E. coli DRC39 delta-acrAB growth, higher = more signal, called active from +8 up or from −8 down.
Experiment [9] can be described thus: RPMI8226 myeloma cell viability, profiling panel, resazurin fluorescence, basal, 24 h, PK04 Diversity Set (AID 1180).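 Also: RPMI8826 multiple myeloma cell line at 5000 cells per well; test concentration not given here.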 To be noted: higher = more signal.
Experiment [10] deals with E3 ubiquitin-protein ligase XIAP (Homo sapiens) (UniProt P98170). The experiment can be described thus: XIAP binders, primary screen, biophysical, small-molecule microarray, fluorescence 635 nm (AID 1181).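 Also: score merges 667 nm emission and signal to noise over triplicate slides.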 Conditions: small-molecule microarray binding, higher = more signal.
Sequence of E3 ubiquitin-protein ligase XIAP (Homo sapiens) (P98170 whole entry, looked up): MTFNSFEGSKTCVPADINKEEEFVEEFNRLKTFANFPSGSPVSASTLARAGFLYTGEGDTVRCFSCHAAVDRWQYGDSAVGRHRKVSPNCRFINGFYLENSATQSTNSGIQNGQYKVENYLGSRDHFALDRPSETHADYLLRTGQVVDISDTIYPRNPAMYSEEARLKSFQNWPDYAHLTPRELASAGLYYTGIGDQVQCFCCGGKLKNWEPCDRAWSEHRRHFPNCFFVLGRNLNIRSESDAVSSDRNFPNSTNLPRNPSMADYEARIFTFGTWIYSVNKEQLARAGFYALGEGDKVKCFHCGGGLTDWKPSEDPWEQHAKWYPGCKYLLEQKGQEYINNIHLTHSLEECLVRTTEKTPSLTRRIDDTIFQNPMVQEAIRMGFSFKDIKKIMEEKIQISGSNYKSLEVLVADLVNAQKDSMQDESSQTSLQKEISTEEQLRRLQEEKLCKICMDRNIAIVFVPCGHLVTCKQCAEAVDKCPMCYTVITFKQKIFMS

Active and inactive are the calls of the source. Unless noted, no rule for the calls is given here.

Sequence of Dihydroorotate dehydrogenase (quinone), mitochondrial (Plasmodium falciparum (isolate 3D7)) (Q08210 whole entry, looked up): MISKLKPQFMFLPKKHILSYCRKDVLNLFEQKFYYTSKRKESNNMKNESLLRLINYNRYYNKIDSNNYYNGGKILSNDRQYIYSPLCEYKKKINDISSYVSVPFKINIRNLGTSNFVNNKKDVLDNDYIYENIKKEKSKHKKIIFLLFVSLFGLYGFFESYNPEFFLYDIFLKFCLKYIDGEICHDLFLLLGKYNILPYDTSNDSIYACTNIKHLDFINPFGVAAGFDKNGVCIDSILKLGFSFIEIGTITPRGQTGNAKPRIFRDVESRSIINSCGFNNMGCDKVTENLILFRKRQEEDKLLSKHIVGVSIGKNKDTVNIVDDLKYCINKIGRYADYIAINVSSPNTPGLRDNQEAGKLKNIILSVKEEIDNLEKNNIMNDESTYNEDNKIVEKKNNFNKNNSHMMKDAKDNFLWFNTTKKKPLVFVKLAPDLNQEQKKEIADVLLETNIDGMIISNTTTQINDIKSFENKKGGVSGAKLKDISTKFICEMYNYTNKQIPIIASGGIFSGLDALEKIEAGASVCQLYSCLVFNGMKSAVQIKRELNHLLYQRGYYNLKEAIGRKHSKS

As to `CCCNC(=O)OC[C@H]1O[C@H](CCON=C[C@@H](C)[C@H](OCc2ccccc2)C(C)C)C=C[C@@H]1Oc1ccc(OC)cc1`, the z-score is -0.208 in experiment [1]; -0.682 (inactive) in experiment [2]; -2.5 (inactive) in experiment [3]; -0.242 (inactive) in experiment [5]; -2.27 (inactive) in experiment [6]; 0.0465 (inactive) in experiment [7]. The values for the z-score in [8] and in experiment [9] were 0.428 (inactive) and -0.58, respectively. The composite z-score is -1.78 (inactive) in [4] and -0.357 in [10].
As to `COc1ccc(COC(=O)NN=C2C[C@@H](O)[C@@H](O)[C@@H]3[C@@H]4C(=O)N(C(C)(C)C)C(=O)[C@@H]4CC[C@@H]23)cc1`, the z-score was -0.216 in experiment [1]; -0.719 (inactive) in experiment [2]; -0.181 (inactive) in experiment [3]; -0.225 (inactive) in [5]; -1.06 (inactive) in [6]; 0.237 (inactive) in [7]. For the same compound, the z-score is 0.255 (inactive) in experiment [8] and 0.156 in experiment [9]. Besides, the composite z-score in [4] is -0.761 (inactive); in experiment [10], -0.252.
On to `O=C1[C@H]2[C@H]3[C@H](O)[C@H](O)CC(=NOCc4ccccc4)[C@H]3CC[C@H]2C(=O)N1C1CCCCC1`, for which the z-score in experiment [1] was -0.483; in experiment [2] it was -0.149 (inactive); in experiment [3], -0.99 (inactive); in [5] it was 0.377 (inactive); in experiment [6] it was -0.373 (inactive); in experiment [7], -0.157 (inactive). Moreover, the z-score was -0.414 (inactive) in [8] and -1.83 in experiment [9]. Also, the figures for the composite z-score in experiment [4] and in experiment [10] were 0.0894 (inactive) and 0.237, respectively.
As for `COC(OC)[C@@H](C)[C@H](OC)[C@@H](C)[C@H](OC)c1ccccc1`, the z-score was -0.634 in [1]; -1.31 (inactive) in [2]; -2.8 (inactive) in [3]; 0.912 (inactive) in [5]; -1.02 (inactive) in experiment [6]; 0.366 (inactive) in experiment [7]. Further, the z-score in [8] was -0.0254 (inactive); in experiment [9], -0.466. The composite z-score in experiment [4] is -2.36 (inactive); in experiment [10], -0.138.
Turning to `CC(C)=CCCC(C)=CCON=C1C[C@@H](O)[C@@H](O)[C@@H]2[C@@H]3C(=O)N([C@@H](C)c4ccccc4)C(=O)[C@@H]3CC[C@@H]12`, the z-score in experiment [1] was -0.243; in experiment [2], 0.408 (inactive); in experiment [3] it was -0.32 (inactive); in experiment [5], 0.283 (inactive); in experiment [6], -0.471 (inactive); in [7], -0.464 (inactive). The z-score in experiment [8] was -0.131 (inactive); in experiment [9] it was -0.249. Also, the composite z-score in experiment [4] is -0.0515 (inactive); in experiment [10], -0.0476.
As for `CCc1cc2c(nc1CC)CCN(CCC(C)=NOC[C@@H](C)[C@H](OCc1ccccc1)C(C)C)C2`, the z-score is -0.0541 in experiment [1]; -0.258 (inactive) in [2]; 0.0348 (inactive) in experiment [3]; -0.537 (inactive) in experiment [5]; -2.21 (inactive) in [6]; -0.231 (inactive) in [7]. The z-score in [8] was -0.313 (inactive); in [9], -0.261. The composite z-score in experiment [4] is -1.67 (inactive); in experiment [10], -0.11.
As for `CC(CCN1CCc2nc(-c3ccccc3)c(-c3ccccc3)cc2C1)=NOC(C)CN1CCCc2nc(C)c(C)cc21` (stereo not given), the z-score in [1] is -0.0686; in experiment [2], -3.98 (inactive); in experiment [3], -0.877 (inactive); in experiment [5], 0.371 (inactive); in [6] it was -0.572 (inactive); in experiment [7] it was 0.798 (inactive). Further, the z-score in experiment [8] was -0.391 (inactive); in experiment [9] it was -0.469. Moreover, the composite z-score in [4] is 0.417 (inactive); in experiment [10], 0.326.
For `CCCNC(=O)OC[C@H]1O[C@H](CCON=C[C@@H](NS(=O)(=O)c2ccc(C)cc2)[C@H](C)C=CCC(=O)OC)C=C[C@@H]1Oc1ccc(OC)cc1`, the z-score was -0.765 in [1]; 0.0177 (inactive) in experiment [2]; 0.0958 (inactive) in experiment [3]; 0.311 (inactive) in experiment [5]; -0.803 (inactive) in [6]; 0.101 (inactive) in experiment [7]. Moreover, the figures for the z-score in [8] and in experiment [9] were -0.138 (inactive) and 0.732, respectively. In addition, the results for the composite z-score in experiment [4] and in experiment [10] were 0.216 (inactive) and -0.207, respectively.
As for `Cc1ccc(C(C)C)n1C(=O)OC(C)(C)C`, the z-score was -0.728 in experiment [1]; -0.947 (inactive) in [2]; -1.46 (inactive) in experiment [3]; 1.01 (inactive) in [5]; -1.18 (inactive) in [6]; 0.32 (inactive) in experiment [7]. The z-score in experiment [8] is -0.113 (inactive); in experiment [9], -1.65. Further, the composite z-score was -1.24 (inactive) in experiment [4] and -0.0509 in experiment [10].
For the compound `O=C1C[C@@H](O)[C@@H](O)[C@@H]2[C@@H]3C(=O)N(C4CCCCC4)C(=O)[C@@H]3CC[C@@H]12`, the z-score in experiment [1] was -0.432; in [2] it was 0.133 (inactive); in experiment [3], -0.262 (inactive); in [5], -1.13 (inactive); in experiment [6], 0.356 (inactive); in [7] it was -0.574 (inactive). Further, the z-score was -0.354 (inactive) in [8] and -0.27 in [9]. Also, the composite z-score in experiment [4] was -0.506 (inactive); in experiment [10] it was 0.333.
With `CC(CCN1CCCc2nc(C)c(C)cc21)=NOC[C@@H](C)[C@H](OCc1ccccc1)C(C)C`, the z-score in experiment [1] was -0.135; in experiment [2] it was -3.26 (inactive); in [3] it was 0.0518 (inactive); in experiment [5], -0.0417 (inactive); in experiment [6], -1.86 (inactive); in experiment [7], -0.787 (inactive). For the same compound, the figures for the z-score in experiment [8] and in [9] were 0.262 (inactive) and -0.0093, respectively. For the same compound, the composite z-score in experiment [4] was -2.07 (inactive); in experiment [10], 0.0153.
For the compound `COC(=O)CC=C1c2ccccc2[C@H](OC)[C@H]1C`, the z-score in experiment [1] is -0.71; in experiment [2], 0.338 (inactive); in experiment [3], -0.788 (inactive); in [5] it was -0.245 (inactive); in [6], -0.138 (inactive); in experiment [7], 0.216 (inactive). The z-score in [8] was 0.403 (inactive); in [9] it was -0.49. Besides, the composite z-score in experiment [4] is 0.582 (inactive); in experiment [10] it was 0.419.

The values are drawn from PubChem BioAssay.
